The list is not random: actives were taken first. Their share in the collection is about 2.4%.
Pol iota inh: qHTS for Inhibitors of Polymerase Iota. DNA polymerase iota (Homo sapiens), Q9UNA4. Pol iota fluorescent replication assay, 10 min. Potency, µM (top dose mostly 115 µM), without a hit: at the top dose activity, negative = inhibition, hits mostly inhibitors. actives 1% (n = 390,000)
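Pol iota at 10 nM preincubated 15 min with compounds at room temperature; reaction started with fluorescent substrate, 50 nM final. Fluorescence read kinetically at 0 and 10 min; buffer-only wells as negative control.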
Pol beta inh: qHTS Assay for Inhibitors of DNA Polymerase Beta. P06746. Pol beta primer extension/strand displacement, fluorescence kinetic. Potency, µM (highest dose often 114 µM), without a hit: at the highest dose activity change, negative = inhibition, hits mostly inhibitors. actives 1.3% (n = 340,000); further: on the % scale 0 is the no-effect control and ±100 the full control effect
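Curves were derived by four-parameter Hill fits of normalized qHTS data. The kinetic fluorescent primer-extension read was taken at 0 and 10 min after 50 nM substrate, following a 15 min room-temperature preincubation of 10 nM enzyme with compounds.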
Pol eta inh-1: qHTS for Inhibitors of Polymerase Eta; recombinant Pol eta, fluorescent DNA replication assay; Potency, µM (series often up to 114 µM), inactives show top-dose activity change, negative = inhibition, usual class: inhibitors; AID 588591, 2011; actives 1.2% (n = 390,000); further: on the % scale 0 is the no-effect control and ±100 the full control effect
Target sequence (Q9Y253 whole entry, looked up): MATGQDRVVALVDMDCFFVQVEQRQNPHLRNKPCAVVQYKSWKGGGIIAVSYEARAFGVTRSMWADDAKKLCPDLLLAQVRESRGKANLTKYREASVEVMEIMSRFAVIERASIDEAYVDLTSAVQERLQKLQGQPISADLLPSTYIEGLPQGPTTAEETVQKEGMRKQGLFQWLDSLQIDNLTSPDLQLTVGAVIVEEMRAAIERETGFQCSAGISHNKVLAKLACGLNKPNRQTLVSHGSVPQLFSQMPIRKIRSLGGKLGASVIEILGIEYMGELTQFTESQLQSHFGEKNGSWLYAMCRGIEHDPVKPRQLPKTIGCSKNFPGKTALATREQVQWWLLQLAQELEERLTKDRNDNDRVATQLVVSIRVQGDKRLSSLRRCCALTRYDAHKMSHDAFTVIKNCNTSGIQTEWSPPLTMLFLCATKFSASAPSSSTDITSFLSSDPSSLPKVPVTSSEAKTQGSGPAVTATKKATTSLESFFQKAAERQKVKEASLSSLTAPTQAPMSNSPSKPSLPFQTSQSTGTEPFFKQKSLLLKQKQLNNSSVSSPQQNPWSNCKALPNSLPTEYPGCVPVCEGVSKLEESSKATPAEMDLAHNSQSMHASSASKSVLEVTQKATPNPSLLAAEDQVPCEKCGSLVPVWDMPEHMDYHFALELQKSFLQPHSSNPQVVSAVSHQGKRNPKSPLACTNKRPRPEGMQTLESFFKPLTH
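Fluorescent replication assay: 50 nM final substrate added after a 15 min room-temperature compound preincubation with 10 nM enzyme. Signal taken at 0 min and again at 10 min.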
L3MBTL1 block: qHTS Assay for the Inhibitors of L3MBTL1. AlphaScreen L3MBTL1–H3K9me1 peptide binding. Potency, µM (series often up to 57.1 µM), inactives show at the top dose activity, negative = inhibition, actives largely listed as inhibitors. actives 0.66% (n = 230,000). AID 485360, 2010; further: on the % scale 0 is the no-effect control and ±100 the full control effect; nearly all actives have a fitted effect of over 60% in size
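AlphaScreen assay: L3MBTL1 (50 nM final) was preincubated 30 min at room temperature with biotinylated H3(1-15)K9me1 peptide (75 nM final), then 30 min with library compounds; streptavidin donor and nickel chelate acceptor beads (10 ug/mL final) added, 30 min dark.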
Pol kappa inh-1: qHTS for Inhibitors of Polymerase Kappa; DNA polymerase kappa (Homo sapiens), Q9UBT6; purified Pol kappa, fluorescent DNA synthesis assay, 10 min; Potency, µM (doses to about 107 µM), for inactives: at the highest dose activity, negative = inhibition, usual class: inhibitors; actives 0.53% (n = 400,000); AID 588579, 2011; further: on the % scale 0 is the no-effect control and ±100 the full control effect
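10 nM Pol kappa was preincubated with compounds for 15 min at room temperature. Reaction started with 50 nM (final) substrate. Fluorescence read kinetically at 0 and 10 min.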
TbPGK inh: qHTS for inhibitors of Phosphogylcerate Kinase: Hit Validation Screen. shares compounds with Pol kappa inh-1. TbPGK coupled GAPDH assay, Kinase-Glo luminescence. Potency, µM (series often up to 57.5 µM), for inactives: at the top dose activity change, negative = inhibition, hits mostly inhibitors. actives 79% (n = 500); further: on the % scale 0 is the no-effect control and ±100 the full control effect; nearly all actives have a fitted effect of over 65% in size
Pol iota confirm: qHTS for Inhibitors of Polymerase Iota: Confirmatory Assay for Cherry-picked Compounds. Pol iota primer extension, TAMRA/BHQ fluorescence. Potency, µM, usual class: inhibitors. shares compounds with Pol kappa inh-1. actives 77% (n = 1,500)
Pol kappa inh-2: qHTS for Inhibitors of Polymerase Kappa: Confirmatory Assay for Cherry-picked Compounds | shares compounds with Pol eta inh-1 | purified Pol-kappa, fluorescent strand-displacement substrate | Potency, µM, actives largely listed as inhibitors | actives 76% (n = 920) | AID 720501, 2013
Pol eta inh-2: qHTS for Inhibitors of Polymerase Eta: Confirmatory Assay for Cherry-picked Compounds. shares compounds with Pol eta inh-1. Pol eta primer extension, TAMRA/BHQ fluorescence, 10 min. Potency, µM, hits mostly inhibitors. actives 64% (n = 2,600). AID 720502, 2013
* marks the source's active call; other numbers are inactive results; ? = inconclusive; . = not tested or not shown; [ ] = dose if it differs, or a comment. The call rests on the fitted dose curve; in most records, active means well fitted curve in the direction sought with a large enough effect; inconclusive means small, poorly fitted or top-dose-only effect, or another doubt; inactive means no such curve, though single readings can be large; an effect the other way counts as inactive or inconclusive. Potency means the concentration at half of the fitted maximal effect.

SMILES	Pol iota inh	Pol beta inh	Pol eta inh-1	L3MBTL1 block	Pol kappa inh-1	Pol iota confirm	Pol eta inh-2	others
COc1ccc(Cc2nc3ccccc3n2CC(=O)N/N=C/c2ccc(C)cc2O)cc1OC	20µM*	7.94µM*	?	-14.7%	?	9.47*	67.5*	Pol kappa inh-2=29.9*
Clc1ccc2oc(-c3ccccc3)cc(=NCCCN3CCOCC3)c2c1	61.7%	-16.0%	-20.1%	.	1.9%	.	.
Cc1ccc2sc(N(Cc3cccnc3)C(=O)CCOc3ccccc3)nc2c1C	15.6%	25.6%	-4.6%	.	-1.8%[60.1 µM]	.	.
Cc1sc2ncnc(SCc3ccc(C(=O)O)cc3)c2c1C	31.6%	0.9%	?	12.9%	19.3%	.	.
COC(=O)c1cc(OC)c(OC)cc1NC(=O)CN1C(=O)c2ccccc2C1=O	2.6%	6.8%	-5.1%	.	-7.0%	.	.
O=C(Cn1nc2c(cc1=O)CCCC2)NCc1ccccc1	-23.5%	20.1%	-2.7%	.	1.3%[60.1 µM]	.	.
O=C(Cn1c(O)c(/C=C2\C=Nc3ccc(Br)cc32)sc1=O)N1CCCC1	?	-3.3%	-15.6%	.	-15.6%	.	.
CCCSC1=N/C(=C\C=C\c2ccco2)C(=O)S1	10µM*	5.62µM*	7.08µM*	5.62µM*	22.4µM*	?	60.1*
O=C1Nc2ccccc2/C1=N\N=C\c1ccc(O)c(O)c1	2.24µM*	4.47µM*	3.16µM*	?	5.62µM*	?	16.9*
CCc1n[nH]c(=S)n1/N=C/c1cc(OC)cc([N+](=O)[O-])c1O	?	1.5%	20µM*	?	-34.6%	33.6*	60.1*
O=C(O)c1ccc(-n2cccc2/C=C2\SC(=O)N(Cc3ccc(Cl)cc3)C2=O)cc1	.	.	.	.	.	42.3*	15.1*
Nc1cc(S(=O)(=O)O)cc([N+](=O)[O-])c1O	7.94µM*	-14.4%	4.47µM*	?	28.2µM*	8.44*	5.36*	TbPGK inh=2.91µM*
CSc1nc(NCCN(C)C)c2sc3nc(-c4ccco4)c4c(c3c2n1)CCC4	?	.	?	.	-4.9%	.	.
Cc1ccc(-c2nc3c4ccccc4[nH]c(=O)n3n2)cc1	25.8%	-20.0%	?	.	12.3%	?	?
O=C(O)c1ccc(-n2cccc2/C=C2\SC(=O)N(Cc3cccc(Cl)c3)C2=O)cc1	.	.	.	.	.	?	30.1*
O=C(O)CCCNc1cc(N2CCN(C(=O)c3ccco3)CC2)c2noc3c2c1C(=O)c1ccccc1-3	31.6µM*	15.8µM*	10µM*	.	31.6µM*	26.7*	9.53*	Pol kappa inh-2=?
Cc1ccccc1C1=C/C(=C(\SS/C(C(=O)c2ccc(OCC(=O)O)c(Cl)c2Cl)=C2\C=C(c3ccccc3C)SS2)C(=O)c2ccc(OCC(=O)O)c(Cl)c2Cl)SS1	?	.	14.1µM*	.	79.4µM*	37.7*	23.9*	Pol kappa inh-2=16.8*
O=C(CCc1ccc(O)c(O)c1)N/N=C/c1cc2c(cc1[N+](=O)[O-])OCO2	31.6µM*	25.1µM*	17.8µM*	.	25.1µM*	?	30.1*
Cc1ccc(C(=O)Nc2cccnc2)cc1C	.	.	-1.1%	.	.	.	.
CCCCN1CC2([N+](=O)[O-])C=CC(=O)C([N+](=O)[O-])(C1)C2CC(=O)c1ccccc1 (configuration not stated)	133.4%	-9.1%	-13.7%	-1.7%	0.2%	.	.
CCCCn1c(NS(=O)(=O)c2ccccc2)c(S(=O)(=O)c2ccc(C)cc2)c2nc3ccccc3nc21	7.94µM*	0.7%	44.7µM*	13.5%	-11.1%	?	?
COc1cc(O)cc(OC)c1OC	.	.	.	.	-2.8%[60.1 µM]	.	.
CCc1ccccc1N(C)C(=O)c1cc2c(=O)oc3ccccc3c2s1	-2.6%	12.9%	-21.9%	.	-6.9%	.	.
O=C(C1COc2ccccc2O1)N1CCc2ccccc21 (configuration not stated)	44.7µM*	31.6µM*	79.4µM*	?	?	75.2*	?
COc1ccc(CCNC(=O)Cn2cc(S(=O)(=O)Cc3ccc(F)cc3)c3ccccc32)cc1OC	5.9%	-18.8%	-15.6%	.	-4.6%	.	.
SMILES	Pol iota inh	Pol beta inh	Pol eta inh-1	L3MBTL1 block	Pol kappa inh-1	Pol iota confirm	Pol eta inh-2	others
CC[C@H](C)[C@H](NC(=O)CNC(=O)[C@H](CC(C)C)NC(=O)[C@H](CC(C)C)NC(=O)[C@H](CCC(N)=O)NC(=O)[C@H](CCC(N)=O)NC(=O)[C@H](CC(=O)O)NC(=O)[C@H](CCCCN)NC(=O)[C@H](CC(C)C)NC(=O)[C@H](Cc1ccc(O)cc1)NC(=O)[C@H](CCCNC(=N)N)NC(=O)[C@H](CCC(=O)O)NC(=O)[C@@H](NC(=O)[C@H](C)NC(=O)[C@H](CC(C)C)NC(=O)[C@@H](NC(=O)[C@@H](N)CCCNC(=N)N)[C@@H](C)CC)C(C)C)C(=O)N[C@@H](Cc1c[nH]c2ccccc12)C(=O)NCC(=O)N[C@@H](CS)C(=O)N[C@@H](CO)C(=O)O	.	.	.	.	15.9%[60.1 µM]	.	.
COC(=O)Cc1c(C)c2ccc3c(c2oc1=O)CN(Cc1ccccc1Cl)CO3	-24.0%	30.3%	12.2%	.	20.5%	.	.
O=C(NCc1ccccc1C(F)(F)F)c1cccc2c1C(=O)c1ccc(N3CCC(N4CCCCC4)CC3)cc1S2(=O)=O	.	.	?	.	.	?	60.1*
O=C1c2cc([N+](=O)[O-])cc3cc([N+](=O)[O-])cc(c23)C(=O)N1c1ccccn1	?	?	15.8µM*	-10.5%	?	67*	30.1*	Pol kappa inh-2=21.2*
COc1ccc(C(=O)OCc2cc(=O)n3nc(-c4cccs4)sc3n2)cc1	?	?	?	.	-7.3%	.	?
O=C(CCC1CC(=O)Nc2ccccc21)NCc1ccc(F)cc1 (configuration not stated)	10.0%[58.9 µM]	-20.0%	-15.6%	2.5%	-11.2%	.	.
Cc1cc(C(=O)COC(=O)c2ccc([N+](=O)[O-])o2)c(C)n1CC1CCCO1 (configuration not stated)	?	?	-29.5%	?	-31.5%	.	.
Cc1ccc(NC(=O)Cn2cc(S(=O)(=O)Cc3ccc(F)cc3)c3ccccc32)cc1Cl	79.4µM*	25.1µM*	17.8µM*	.	?	47.4*	42.6*
Cc1nc2ccccc2c(=O)n1/N=C/c1ccccc1	20.7%	8.8%	-14.9%	2.1%	-4.1%	.	.
ClCC(CNCc1ccccc1)c1ccccc1 (configuration not stated)	3.9%	.	0.3%	.	-26.1%	.	.
O=C(Nc1ccccc1F)c1cnc(N2CCCCC2)c2ccccc12	-17.0%	-8.4%	-17.4%	.	-13.0%[60.1 µM]	.	.
